PubChem BioAssay (NCI)
About 79,000 compounds went through this panel and 15% of them were active in at least one assay; those are over-represented in the sample as a whole. Active and inactive are the calls of the source. Cut-off read from the data, not from the text of the source: active = growth inhibition above about 70%; inactive = the rest.

What was measured:
[1] = NCI Yeast Anticancer Drug Screen. Data for the wt1 strain (AID 149);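 note: 0% = growth of vehicle-treated wt1 cultures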; conditions: S. cerevisiae wt1 strain (SPY 50644) growth inhibition, active compounds read high
Procedure, shortened: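 The wt1 strain was treated with compounds, and growth was compared with vehicle-treated cultures to give inhibition.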

[2] = NCI Yeast Anticancer Drug Screen. Data for the rad50 strain (AID 155);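 note: 0% = growth of vehicle-only cultures of the same strain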; conditions: S. cerevisiae rad50 strain growth inhibition, active compounds read high
Procedure, shortened: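 Cells are treated with compound, grown, and their growth is then scored against vehicle-only cultures of the same repair-deficient yeast strain.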

[3] = NCI Yeast Anticancer Drug Screen. Data for the mec2-1 strain (AID 157); conditions: S. cerevisiae mec2-1 strain, active compounds read high
Procedure, shortened: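 Using mec2-1 yeast: add compound, measure growth, express inhibition versus vehicle-treated cultures.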

[4] = NCI Yeast Anticancer Drug Screen. Data for the rad14 strain (AID 159);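 note: 0% = growth of vehicle-treated control cultures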; conditions: S. cerevisiae rad14 strain growth inhibition, active compounds read high
Procedure, shortened: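 Readout: yeast growth inhibition, referenced to vehicle-only cultures. Strain bears a defined alteration in DNA damage repair.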

[5] = NCI Yeast Anticancer Drug Screen. Data for the sgs1 mgt1 strain (AID 161);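 note: 0% = growth of cultures given vehicle only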; conditions: S. cerevisiae sgs1 mgt1 strain, active compounds read high
Procedure, shortened: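 This yeast growth screen uses a strain with defined DNA-repair lesions; compound-treated growth is compared with vehicle-treated growth.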

[6] = NCI Yeast Anticancer Drug Screen. Data for the CLN2oe strain (AID 163);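 note: 0% = growth of vehicle-only control cultures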; conditions: S. cerevisiae CLN2oe strain, active compounds read high
Procedure, shortened: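 Whole-cell yeast growth assay. A strain engineered for altered cell-cycle control received compound, and inhibition relative to vehicle-treated cultures was recorded.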

[7] = NCI Yeast Anticancer Drug Screen. Data for the cln2 rad14 strain (AID 165);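 note: 0% = growth equal to vehicle treated cultures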; conditions: S. cerevisiae cln2 rad14 strain, active compounds read high
Procedure, shortened: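 Yeast strain cln2 rad14, bearing defects in cell cycle control and DNA repair, serves as the test system; values reflect growth inhibition compared with vehicle.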

[8] = NCI Yeast Anticancer Drug Screen. Data for the bub3 strain (AID 167); conditions: S. cerevisiae bub3 mutant strain, active compounds read high
Procedure, shortened: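 Part of a panel of yeast mutants defective in DNA damage repair or cell cycle regulation. Each strain is grown with compound, and inhibition is calculated relative to solvent-treated cultures.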

[9] = NCI Yeast Anticancer Drug Screen. Data for the mlh1 strain (AID 171);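 note: 0% = growth of vehicle-treated control cultures of the same strain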; conditions: S. cerevisiae mlh1 strain growth inhibition, active compounds read high
Procedure, shortened: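 A yeast strain with a defined genetic lesion serves as the test organism. Cultures receive compound or vehicle, and growth is measured.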

[10] = NCI Yeast Anticancer Drug Screen. Data for the sgs1 strain (AID 173);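 note: 0% = growth of vehicle-only control cultures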; conditions: S. cerevisiae sgs1 mutant, active compounds read high
Procedure, shortened: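 A genetically defined yeast mutant is incubated with the test compound, and its growth is compared to that of the same strain given vehicle.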

[11] = NCI Yeast Anticancer Drug Screen. Data for the mlh1 rad18 strain (AID 175); conditions: S. cerevisiae mlh1 rad18 strain growth inhibition, active compounds read high
Procedure, shortened: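 Steps: expose repair-defective yeast to compound; measure growth; express inhibition against vehicle-treated controls.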

[12] = NCI Yeast Anticancer Drug Screen. Data for the rad18 strain (AID 177); conditions: S. cerevisiae rad18 mutant growth inhibition, active compounds read high
Procedure, shortened: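 Measured value is growth inhibition of a yeast strain bearing a DNA repair alteration, referenced to vehicle-treated cells.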

[13] = NCI Yeast Anticancer Drug Screen. Data for the rad50EPP+ strain (AID 151);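 note: 0% = growth of vehicle-treated control cultures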; conditions: S. cerevisiae rad50 mutant strain, active compounds read high
Procedure, shortened: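 Read-out is yeast growth inhibition relative to vehicle; cells used were the rad50EPP+ strain.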

[14] = NCI Yeast Anticancer Drug Screen. Data for the mgt1 strain (AID 153); conditions: S. cerevisiae mgt1 mutant growth inhibition, active compounds read high
Procedure, shortened: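 Measured: inhibition of mgt1 yeast growth by compound, normalized to vehicle-treated cultures.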

[15] = NCI Yeast Anticancer Drug Screen. Data for the wt2 strain (AID 169);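 note: 0% = growth of vehicle-treated yeast cultures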; conditions: S. cerevisiae wt2 strain growth inhibition, active compounds read high
Procedure, shortened: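 Treated yeast vs. vehicle-treated yeast: growth inhibition determined.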

[16] = NCI Yeast Anticancer Drug Screen. Data for the rad52 strain (AID 147);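 note: 0% = growth of vehicle-treated control cultures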; conditions: S. cerevisiae rad52 mutant growth inhibition, active compounds read high
Procedure, shortened: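 Here a repair-compromised yeast strain receives each compound; its growth is then quantified and normalised to vehicle-only controls.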

[17] = at 5.0 µM (retest, dose inferred, filed as 0.5)
[18] = at 50.0 µM (retest, dose inferred, filed as 5.0)

Measured: growth inhibition

Cc1cccc(/C=N/NC(=S)N2CCCC2)n1
inactive: [1]; at 1.2 µM -4% | [1]; at 3.7 µM 1% | [1]; at 11.0 µM 12% | [2]; at 1.2 µM -10% | [2]; at 3.7 µM -14% | [2]; [17] 26% | [2]; at 11.0 µM 35% | [3]; at 1.2 µM -24% | [3]; at 3.7 µM -21% | [3]; [17] 36% | [4]; at 1.2 µM 2% | [4]; at 3.7 µM 6% | [5]; [17] 25% | [5]; [18] 47% | [6]; at 1.2 µM -30% | [6]; at 3.7 µM -31% | [6]; at 11.0 µM 10% | [7]; [17] 2% | [8]; at 1.2 µM -13% | [8]; at 3.7 µM -8% | [8]; [17] 40% | [8]; at 11.0 µM 32% | [9]; at 1.2 µM -8% | [9]; at 3.7 µM -8% | [9]; at 11.0 µM 48% | [10]; at 1.2 µM -19% | [10]; at 3.7 µM -21% | [10]; at 11.0 µM 17% | [11]; [17] 14% | [12]; at 1.2 µM -17% | [12]; at 3.7 µM -14% | [12]; at 11.0 µM 12%
active: [1]; at 33.0 µM 94% | [1]; at 100.0 µM 96% | [2]; at 33.0 µM 95% | [2]; [18] 94% | [2]; at 50.0 µM 86.3% | [2]; at 100.0 µM 95% | [3]; at 11.0 µM 73% | [3]; at 33.0 µM 94% | [3]; [18] 95% | [3]; at 50.0 µM 89.8% | [3]; at 100.0 µM 97% | [4]; at 11.0 µM 74% | [4]; at 33.0 µM 96% | [4]; at 100.0 µM 98% | [5]; at 50.0 µM 88.2% | [6]; at 33.0 µM 93% | [6]; at 100.0 µM 96% | [7]; [18] 94% | [7]; at 50.0 µM 87% | [8]; at 33.0 µM 95% | [8]; [18] 96% | [8]; at 50.0 µM 88.5% | [8]; at 100.0 µM 96% | [9]; at 33.0 µM 95% | [9]; at 100.0 µM 97% | [10]; at 33.0 µM 95% | [10]; at 100.0 µM 96% | [11]; [18] 95% | [11]; at 50.0 µM 86% | [12]; at 33.0 µM 95% | [12]; at 100.0 µM 96%

NNC(=O)CCc1cc2ccccc2c2ccccc12
inactive: [1]; at 1.2 µM 3% | [1]; at 3.7 µM 2% | [1]; at 11.0 µM 9% | [1]; at 33.0 µM 4% | [13]; at 1.2 µM -8% | [13]; at 3.7 µM -21% | [13]; at 11.0 µM -16% | [13]; at 33.0 µM 28% | [13]; at 100.0 µM 50% | [14]; at 1.2 µM -3% | [14]; at 3.7 µM -8% | [14]; at 11.0 µM -2% | [14]; at 33.0 µM 1% | [2]; at 1.2 µM -13% | [2]; at 3.7 µM -16% | [2]; [17] 19% | [2]; at 11.0 µM -12% | [2]; at 33.0 µM 38% | [3]; at 1.2 µM -2% | [3]; at 3.7 µM -2% | [3]; [17] 12% | [3]; at 11.0 µM -2% | [3]; at 33.0 µM -2% | [4]; at 1.2 µM -2% | [4]; at 3.7 µM -1% | [4]; at 11.0 µM 23% | [4]; at 33.0 µM 31% | [5]; [17] 28% | [6]; at 1.2 µM -9% | [6]; at 3.7 µM -7% | [6]; at 11.0 µM -12% | [6]; at 33.0 µM -2% | [7]; [17] 11% | [8]; at 1.2 µM -7% | [8]; at 3.7 µM -8% | [8]; [17] 50% | [8]; at 11.0 µM -9% | [8]; at 33.0 µM 18% | [15]; at 1.2 µM -8% | [15]; at 3.7 µM 1% | [15]; at 11.0 µM 18% | [15]; at 33.0 µM 53% | [9]; at 1.2 µM -13% | [9]; at 3.7 µM -6% | [9]; at 11.0 µM -3% | [9]; at 33.0 µM 38% | [10]; at 1.2 µM -20% | [10]; at 3.7 µM -8% | [10]; at 11.0 µM 9% | [10]; at 33.0 µM 43% | [12]; at 1.2 µM -6% | [12]; at 3.7 µM -5% | [12]; at 11.0 µM 0% | [12]; at 33.0 µM 30%
active: [1]; at 100.0 µM 99% | [14]; at 100.0 µM 99% | [2]; [18] 99% | [2]; at 50.0 µM 97.9% | [2]; at 100.0 µM 99% | [3]; [18] 99% | [3]; at 50.0 µM 98.8% | [3]; at 100.0 µM 99% | [4]; at 100.0 µM 99% | [5]; [18] 98% | [5]; at 50.0 µM 98.5% | [6]; at 100.0 µM 99% | [7]; [18] 98% | [7]; at 50.0 µM 98% | [8]; [18] 98% | [8]; at 50.0 µM 98.8% | [8]; at 100.0 µM 99% | [15]; at 100.0 µM 100% | [9]; at 100.0 µM 99% | [10]; at 100.0 µM 99% | [12]; at 100.0 µM 99%

OCc1ccccc1Cc1ccccc1
active: [2]; at 50.0 µM 87.9% | [11]; at 50.0 µM 79.6%
inactive: [16]; at 1.2 µM -4% | [16]; at 3.7 µM 0% | [16]; at 11.0 µM -2% | [16]; at 33.0 µM -3% | [16]; at 100.0 µM -3% | [13]; at 1.2 µM 2% | [13]; at 3.7 µM 2% | [13]; at 11.0 µM 8% | [13]; at 33.0 µM 12% | [13]; at 100.0 µM 30% | [14]; at 1.2 µM -3% | [14]; at 3.7 µM -5% | [14]; at 11.0 µM -2% | [14]; at 33.0 µM 12% | [14]; at 100.0 µM -10% | [2]; at 1.2 µM -1% | [2]; at 3.7 µM 0% | [2]; [17] 7% | [2]; at 11.0 µM -1% | [2]; at 33.0 µM -3% | [2]; [18] 21% | [2]; at 100.0 µM -6% | [3]; at 1.2 µM -1% | [3]; at 3.7 µM 2% | [3]; [17] -2% | [3]; at 11.0 µM -4% | [3]; at 33.0 µM -6% | [3]; [18] -17% | [3]; at 50.0 µM 53.4% | [3]; at 100.0 µM -6% | [4]; at 1.2 µM -1% | [4]; at 3.7 µM -1% | [4]; at 11.0 µM 0% | [4]; at 33.0 µM -2% | [4]; at 100.0 µM -3% | [5]; [17] 0% | [5]; [18] 50% | [5]; at 50.0 µM 60.5% | [6]; at 1.2 µM -7% | [6]; at 3.7 µM 0% | [6]; at 11.0 µM -2% | [6]; at 33.0 µM -5% | [6]; at 100.0 µM -7% | [7]; [17] 5% | [7]; [18] -2% | [7]; at 50.0 µM 32.9% | [8]; at 1.2 µM 2% | [8]; at 3.7 µM -1% | [8]; [17] 12% | [8]; at 11.0 µM 5% | [8]; at 33.0 µM 1% | [8]; [18] 40% | [8]; at 50.0 µM 65.8% | [8]; at 100.0 µM -9% | [15]; at 1.2 µM 0% | [15]; at 3.7 µM 0% | [15]; at 11.0 µM 0% | [15]; at 33.0 µM -2% | [15]; at 100.0 µM -7% | [9]; at 1.2 µM -1% | [9]; at 3.7 µM -1% | [9]; at 11.0 µM 0% | [9]; at 33.0 µM -2% | [9]; at 100.0 µM -3% | [10]; at 1.2 µM 0% | [10]; at 3.7 µM 2% | [10]; at 11.0 µM 2% | [10]; at 33.0 µM 1% | [10]; at 100.0 µM -1% | [11]; [17] 3% | [11]; [18] 63% | [12]; at 1.2 µM -1% | [12]; at 3.7 µM 0% | [12]; at 11.0 µM -16% | [12]; at 33.0 µM -2% | [12]; at 100.0 µM -6%
